Screening data: PubChem, The Scripps Research Institute Molecular Screening Center
Shown are actives, neighbours in structure and some others; about 4.1% of the full set was active somewhere.
DAX1 inh-1: blocks DAX1 repression of SF-1 activated StAR promoter; HEK293T StAR-luciferase reporter, SF-1/DAX-1 repression relief; inhibition, % at 6.8 µM; 370,000 compounds, 1.1% hits;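 active = inhibition above the mean over all tested compounds plus 3 SD, cut at about 3.6% in these data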;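 also: 0% = DAX-1 cells with DMSO and 100% = cells lacking DAX-1 with DMSO; higher inhibition means more luminescence from relief of DAX-1 repression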
hcDAF12 agonist: activators of H. contortus DAF-12 nuclear receptor; 370,000 compounds, 1.4% hits; HEK293 hcDAF-12 lit1-tk-luc reporter, luminescence; 0% DMSO, 100% Δ7-dafachronic acid; activation, % at 6.8 µM; AID 652067;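 active = activation above the mean of all tested compounds plus 3 SD, cut at about 5.5% in these data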;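 also: 100% = response to 3 µM Δ7-dafachronic acid high control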
DAX1 inh-2: inhibits human nuclear receptor DAX1; P51843; HEK293 Gal4-DAX1 luciferase reporter, luminescence; inhibition, % at 6.75 µM; 340,000 compounds, 0.99% hits; AID 504766;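 active = inhibition above the mean over all tested compounds plus 3 SD, cut at about 4.2% in these data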;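 also: 0% = DAX1-transfected cells with DMSO and 100% = empty-vector control cells with DMSO; inhibition shows as a rise in luminescence from relieved DAX1 repression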
ssDAF-12 act: activators of S. stercoralis DAF-12 nuclear receptor. HEK293 ssDAF-12/GRIP1 lit1-tk-luc reporter, luminescence; % of 3 µM dafachronic acid response. 370,000 compounds, 1% hits. AID 652126. activation, % at 6.8 µM;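 active = activation above the mean over all tested compounds plus 3 SD, cut at about 0.9% in these data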;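 also: 0% = DMSO-only wells and 100% = 3 µM delta7-dafachronic acid wells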
hgDAF12 agonist: hgDAF-12 agonism, primary luciferase screen | HEK293 GAL4-hgDAF12 UAS-luciferase reporter, agonist luminescence; normalized to butyrate control | activation, % at 6.8 µM | 370,000 compounds, 1.8% hits;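 active = activation above a cutoff set at the mean of all screened compounds plus 3 SD, cut at about 10% in these data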;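 also: 0% = DMSO wells and 100% = sodium butyrate wells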
LXRb hcDAF ctr: counter-screen for hcDAF-12 agonists: agonists of human LXR-beta. 3,400 tested, under 10 active. activation, % at 6.8 µM. shares compounds with hcDAF12 agonist. AID 743027. HEK293 Gal4-LXR tk-luc reporter, luminescence, 24 h; normalized: DMSO 0%, positive control 100%;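 active = mean percent activation of the reporter above a cutoff set as the average over tested compounds plus their standard deviation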
Target sequence (P55055 whole entry, looked up, the tested form may be a part): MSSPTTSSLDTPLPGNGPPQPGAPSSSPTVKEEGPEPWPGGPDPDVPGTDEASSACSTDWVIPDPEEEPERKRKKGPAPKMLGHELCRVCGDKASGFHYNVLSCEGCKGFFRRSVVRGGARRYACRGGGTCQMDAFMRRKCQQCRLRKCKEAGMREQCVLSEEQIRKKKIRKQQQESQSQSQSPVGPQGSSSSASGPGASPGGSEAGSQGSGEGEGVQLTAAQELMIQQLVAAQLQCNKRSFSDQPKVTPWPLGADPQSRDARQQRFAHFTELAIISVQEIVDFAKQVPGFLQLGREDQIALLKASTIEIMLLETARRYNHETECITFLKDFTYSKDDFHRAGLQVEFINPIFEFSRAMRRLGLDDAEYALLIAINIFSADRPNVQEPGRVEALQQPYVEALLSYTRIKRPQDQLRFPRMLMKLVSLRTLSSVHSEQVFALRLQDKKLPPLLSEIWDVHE
hcDAF12 ag: confirmation of H. contortus DAF-12 agonists. shares compounds with hcDAF12 agonist. HEK293 hcDAF-12 lit1-tk-luc reporter, luminescence; % of Δ7-dafachronic acid response. activation, % at 6.8 µM. 3,400 compounds, 61% hits;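 active = mean activation across triplicate tests above the threshold derived from the earlier primary screen, cut at about 5.5% in these data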;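 also: 0% = DMSO only wells and 100% = 3 µM Δ7-dafachronic acid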
* hit, by the source's call; . = no result given.

SMILES	DAX1 inh-1	hcDAF12 agonist	DAX1 inh-2	ssDAF-12 act	hgDAF12 agonist	LXRb hcDAF ctr	hcDAF12 ag
O=C(Nc1ccc2ncccc2c1)Nc1ccc2ncccc2c1	-1	-2	-2	-1	7	.	.
CCCc1nc2c3ccccc3ccn2c1Cc1ccccc1OC	0	3	.	0	6	.	.
NNc1nc(-c2ccccc2Cl)nc2sc3c(c12)CCCC3	2	8.3*	2	1	9	1	7.7*
CCOc1ccc2nc(SCC(=O)Nc3ccc4c(c3)OCCO4)[nH]c2c1	0	7.3*	0	-1	3	0	1
Cn1c(C=O)c(-c2ccc3cc[nH]c3c2)c2ccccc21	0	7.7*	3	0	4	0	5
COc1ccc(-c2nc3ccccc3c(=O)[nH]2)cc1	3	7.4*	2	0	13*	1	8.4*
O=C(Nc1ccc(Cl)cc1)[C@@H]1[C@@H]2C(=O)N(c3ccc4ccccc4c3)C(=O)[C@@H]2[C@H]2C=CC=NN21	0	6.8*	-1	0	0	0	2
O=C1c2cccc3c(N4CCOCC4)c([N+](=O)[O-])cc(c23)C(=O)N1c1cccc2ccccc12	0	6.8*	1	-1	0	0	-1
CCOc1ccc(N(CC(=O)Nc2c(C)n(C)n(-c3ccccc3)c2=O)S(=O)(=O)c2ccc(C)c(C)c2)cc1	-1	-3	.	-1	-1	.	.
N#CCSc1nnc2sc3ccccc3n12	0	0	1	-1	-1	.	.
CC1(C)Oc2ccc(NC(=O)C3COc4ccccc4O3)cc2O1 (configuration not stated)	4.4*	8.9*	0	1.9*	12*	1	7.6*
CC(=O)Nc1ccc(NC(=O)c2csc([C@H]3C[C@H](O)[C@@H](CO)O3)n2)cc1	0	0	.	-1	-1	.	.
O=C(O)c1ccc2c(c1Nc1ccccc1)C(=O)c1ccccc1C2=O	0	7.5*	4.4*	1	0	0	3
CC1CCCCN1S(=O)(=O)c1ccc(C(=O)Nc2ccccc2-c2nc3ccccc3s2)cc1 (configuration not stated)	0	11*	0	0	1	0	4
O=C(O)c1cc(-c2ccc(-c3ccc(F)cc3)o2)nc2ccccc12	2	13*	0	1	11*	1	6.8*
CN(C)N1C(N)=C(C#N)C(c2ccc3c(c2)OCO3)C2=C1CCCC2=O (configuration not stated)	0	0	1	-2	-1	.	.
COc1ccc(N2CCN(C(=O)c3ccc4nc(N5CCCCC5)sc4c3)CC2)cc1	3	1	4	0	8	.	.
CN(CCc1ccccc1)C(=O)c1ccc(NC(=O)Cc2ccc(NC(=O)C3CCCN(C(=O)c4ccccc4)C3)cc2)cc1 (configuration not stated)	-2	-2	-2	-1	0	.	.
CN(CC(=O)NC1CCN(Cc2ccccc2)CC1)S(=O)(=O)c1ccc(Br)s1	-1	-2	-1	-1	-2	.	.
C[C@@H]1CN([C@H](C)CO)C(=O)c2cc(NS(=O)(=O)c3ccccc3)ccc2O[C@@H](C)CCCCO[C@@H]1CN(C)Cc1ccc(Cl)c(Cl)c1	0	6.7*	.	-1	-2	0	1
O=C(Nc1nc2ccccc2[nH]1)c1cccc(Br)c1	1	8.6*	0	1	12*	1	7.1*
CCc1nnn2c1Cn1c3ccccc3c(=O)n1[C@@H](C)C2	0	0	.	-1	-4	.	.
O=C1C(Cl)=C(Nc2ccccc2)C(=O)c2ccccc21	1	7.9*	2	0	3	0	1
CC(=O)c1c(C)nc(Nc2nc3ccccc3s2)nc1C	1	11*	.	1.6*	9	2	13*
Cc1ccc(C2N=C(N)Nc3nc4ccccc4n32)cc1 (configuration not stated)	0	0	2	-1	-3	.	.
SMILES	DAX1 inh-1	hcDAF12 agonist	DAX1 inh-2	ssDAF-12 act	hgDAF12 agonist	LXRb hcDAF ctr	hcDAF12 ag
Cc1cc2[nH]c3c(c[n+](C)c4ccccc34)c2cc1C	-1	14*	0	1.0*	6	2	10*
Cc1onc(C(=O)N2CCOCC2)c1[N+](=O)[O-]	-1	7.2*	2	-1	-5	0	1
COC(=O)c1[nH]c2ccccc2c1CN1CCOCC1	0	7.5*	-1	-1	2	0	2
Cc1cccc(N2CN=c3s/c(=C\c4ccccn4)c(=O)n3C2)c1	0	10*	1	1	0	0	0
Cc1cccc(C(=O)Nc2nnc(-c3ccco3)o2)c1	0	2	0	-1	2	.	.
COc1ccc(NC(=O)c2csc3c2CCCC3)cc1	.	.	2	.	.	.	.
CCOC(=O)[C@]12CCCC=C1N(CCCOC)C(=O)[C@@H]2CC(=O)NCc1ccc(C)o1	0	-2	.	-1	3	.	.
COc1cc(/C=N/Nc2ccc(C(=O)O)cc2)ccc1O	3	6.8*	-2	0	6	1	6.4*
COc1ccc2nc(NC(=O)c3cccs3)sc2c1	1	6.7*	.	0	12*	2	7.2*
O=C(NCC1CCCCC1)C1CCC(=O)N(CCc2cccc(F)c2)C1 (configuration not stated)	0	1	-1	-1	-2	.	.
COc1ccc(C(=O)OCC(=O)c2ccc3c(c2)NC(=O)CO3)cc1OC	0	0	0	0	1	.	.
O=C(N[C@H]1C[C@@H]2O[C@@H](CO)CC[C@@H]2O[C@@H]1CCc1ccc(-c2cccnc2)cc1)c1cccc(F)c1	0	-2	.	-1	0	.	.
Clc1cc(Cl)cc(CNC2CCC23CCC(c2ccccc2)CC3)c1 (configuration not stated)	.	3	.	0	0	.	.
CCOC(=O)c1c(C)oc2c1c(CN1CCN(C(=O)OCC)CC1)c(O)c1ccccc12	2	8.6*	1	1	13*	0	5
COc1ccccc1C(=O)Nc1ccc2c(c1)OCO2	3	8.0*	2	1.6*	9	1	10*
c1ccc(-c2noc(-c3cccc4ccccc34)n2)cc1	3.7*	17*	3	2.9*	12*	1	16*
CCOC(=O)C1=CCN(S(=O)(=O)c2ccc(F)cc2)C1c1ccccc1 (configuration not stated)	0	7.7*	.	-2	-1	0	1
